# Experimental data published in PubChem BioAssay AID1159580 (chemical genetic matrix, 2015).
# Where “and” joins values, the source holds several entries; their conditions need not be identical. Identical values can stand only once. In all, about 5,500 compounds went through this assay and about 2,000 (36%) were called active. Another 18% or so got no clear call; they are omitted. The list shows a part of the results. A number with no mark means an inactive call. Rule as the data show it: active = normalized growth mostly below about 0.91 (no sharp cut-off); inconclusive = no clear call, values can overlap the other calls; inactive = mostly above about 0.92.
# Test: chemical genetic growth profiling, strain panel (AID 1159580);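 also: tested at 20 µM; growth read once vehicle control cultures reached saturation at 30 °C; 1 = growth at the plate median or of vehicle wells; lower values mean less growth of the strain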
# Conditions: S. cerevisiae deletion strains, growth OD
structure (smiles),measurement,setting,value
CC1=CC2C(C(C)C)CCC(C)(O)C2CC1 (configuration not stated),normalized growth,"locus YAL013W, strain DEP1, hits give low values",1
same,normalized growth,"locus YAL021C, strain ccr4, hits give low values",0.981
same,normalized growth,"locus YAL026C, strain drs2, hits give low values",1.01
same,normalized growth,"locus YAL030W, strain snc1, hits give low values",0.989
same,normalized growth,"locus YBL061C, strain skt5, hits give low values",0.991
same,normalized growth,"locus YBR009C, strain hhf1, hits give low values",0.97
same,normalized growth,"locus YBR021W, strain FUR4, hits give low values",0.999
same,normalized growth,"locus YBR023C, strain chs3, hits give low values",0.945
same,normalized growth,"locus YBR171W, strain sec66, hits give low values",0.974
same,normalized growth,"locus YBR229C, strain ROT2, hits give low values",0.949
same,normalized growth,"locus YBR231C, strain swc5, hits give low values",1.02
same,normalized growth,"locus YBR279W, strain paf1, hits give low values",0.988
same,normalized growth,"locus YCL011C, strain gbp2, hits give low values",0.998
same,normalized growth,"locus YCL016C, strain dcc1, hits give low values",0.972
same,normalized growth,"locus YCL029C, strain bik1, hits give low values",0.953
same,normalized growth,"locus YCL061C, strain MRC1, hits give low values",1.01
same,normalized growth,"locus YCL069W, strain vba3, hits give low values",0.981
same,normalized growth,"locus YCR088W, strain abp1, hits give low values",0.996
same,normalized growth,"locus YDL005C, strain med2, hits give low values",0.998
same,normalized growth,"locus YDL035C, strain GPR1, hits give low values",0.963
same,normalized growth,"locus YDL040C, strain nat1, hits give low values",0.987
same,normalized growth,"locus YDL074C, strain BRE1, hits give low values",0.97
same,normalized growth,"locus YDL101C, strain DUN1, hits give low values",0.977
same,normalized growth,"locus YDL134C, strain PPH21, hits give low values",1.01
same,normalized growth,"locus YDL185W, strain tfp1, hits give low values",0.972
same,normalized growth,"locus YDL192W, strain arf1, hits give low values",0.934
same,normalized growth,"locus YDR001C, strain nth1, hits give low values",0.992
same,normalized growth,"locus YDR069C, strain doa4, hits give low values",1.01
same,normalized growth,"locus YDR101C, strain arx1, hits give low values",0.969
same,normalized growth,"locus YDR137W, strain rgp1, hits give low values",0.771 (active)
same,normalized growth,"locus YDR159W, strain sac3, hits give low values",0.915
same,normalized growth,"locus YDR162C, strain NBP2, hits give low values",0.956
same,normalized growth,"locus YDR195W, strain ref2",1.03
same,normalized growth,"locus YDR297W, strain sur2, hits give low values",0.979
same,normalized growth,"locus YDR318W, strain mcm21, hits give low values",0.959
same,normalized growth,"locus YDR334W, strain swr1, hits give low values",1.03
same,normalized growth,"locus YDR335W, strain msn5, hits give low values",0.977
same,normalized growth,"locus YDR388W, hits give low values",0.985
same,normalized growth,"locus YDR392W, strain spt3, hits give low values",0.59 (active)
same,normalized growth,"locus YDR502C, strain sam2, hits give low values",1.02
same,normalized growth,"locus YEL003W, strain gim4, hits give low values",1
same,normalized growth,"locus YEL037C, strain rad23, hits give low values",0.997
same,normalized growth,"locus YEL061C, strain CIN8 (second series), hits give low values",1
same,normalized growth,"locus YEL061C, strain CIN8, hits give low values",0.974
same,normalized growth,"locus YER015W, strain faa2, hits give low values",0.991
same,normalized growth,"locus YER016W, strain bim1, hits give low values",0.998
same,normalized growth,"locus YER110C, hits give low values",0.966
same,normalized growth,"locus YER111C, strain swi4, hits give low values",0.995
same,normalized growth,"locus YER155C, strain BEM2 (second series), hits give low values",0.875
same,normalized growth,"locus YER155C, strain BEM2, hits give low values",0.992
same,normalized growth,"locus YER167W, strain BCK2, hits give low values",0.977
same,normalized growth,"locus YFR010W, strain ubp6, hits give low values",1.1
same,normalized growth,"locus YGL078C, strain dbp3, hits give low values",1.02
same,normalized growth,"locus YGL086W, strain mad1, hits give low values",0.978
same,normalized growth,"locus YGL167C, strain pmr1, hits give low values",0.98
same,normalized growth,"locus YGL173C, strain kem1, hits give low values",0.994
same,normalized growth,"locus YGL227W, strain vid30, hits give low values",0.991
same,normalized growth,"locus YGL240W, strain doc1, hits give low values",0.959
same,normalized growth,"locus YGL248W, strain PDE1, hits give low values",1.02
same,normalized growth,"locus YGL253W, strain hxk2, hits give low values",0.998
same,normalized growth,"locus YGR078C, strain PAC10, hits give low values",0.981
same,normalized growth,"locus YGR135W, strain pre9, hits give low values",1.08
same,normalized growth,"locus YGR229C, strain SMI1, hits give low values",0.969
same,normalized growth,"locus YGR252W, strain gcn5, hits give low values",1.06
same,normalized growth,"locus YHR013C, strain ard1, hits give low values",1.08
same,normalized growth,"locus YHR027C, strain rpn1, hits give low values",1.01
same,normalized growth,"locus YHR030C, strain SLT2, hits give low values",1 and 0.93
same,normalized growth,"locus YHR079C, strain IRE1 (second series), hits give low values",0.987
same,normalized growth,"locus YHR079C, strain IRE1, hits give low values",0.918
same,normalized growth,"locus YHR094C, strain hxt1, hits give low values",0.983
same,normalized growth,"locus YHR129C, strain ARP1, hits give low values",0.993
same,normalized growth,"locus YHR142W, strain chs7, hits give low values",0.916
same,normalized growth,"locus YHR200W, strain rpn10, hits give low values",1
same,normalized growth,"locus YIL066C, strain RNR3, hits give low values",0.968
same,normalized growth,"locus YIL073C, strain SPO22, hits give low values",1.04
same,normalized growth,"locus YIL125W, strain kgd1, hits give low values",0.961
same,normalized growth,"locus YIR030C, strain dcg1, hits give low values",0.981
same,normalized growth,"locus YJL092W, strain hpr5, hits give low values",0.996
same,normalized growth,"locus YJL095W, strain BCK1 (second series), hits give low values",0.995
same,normalized growth,"locus YJL095W, strain BCK1, hits give low values",1.05 and 0.947
same,normalized growth,"locus YJL115W, strain asf1, hits give low values",1
same,normalized growth,"locus YJL129C, strain trk1, hits give low values",1.01
same,normalized growth,"locus YJL134W, strain LCB3, hits give low values",0.979
same,normalized growth,"locus YJL154C, strain vps35, hits give low values",0.998
same,normalized growth,"locus YJL164C, strain tpk1, hits give low values",0.942
same,normalized growth,"locus YJL166W, strain qcr8, hits give low values",0.979
same,normalized growth,"locus YJL168C, strain set2, hits give low values",0.992
